Among the data in PubChem BioAssay (NCATS) are Potency and viability values, retold here.

Broadly, the viability is a read-out of living cells in per cent, often relative to untreated cells.

Records with an inconclusive call do not appear. Unmarked numbers belong to inactive results. Active and inactive are the calls of the source. Calls follow the shape of the dose curve; as a rule, active = well fitted cell-killing curve with a large enough effect; inconclusive = small, poorly fitted or top-dose-only effect, or effect the other way; inactive = no such curve, though single readings can be large or run the other way.

Assay [1] in a line: Quantitative High-Throughput drug screen in 47 multiple myeloma cell lines against the NCATS MIPE library collection: KMS34_JCRB cell viability assay (AID 1918985). Also: nearly all actives have a fitted effect of over 40% in size. In a few lines:
(§1)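 ATP-based CellTiter-Glo luminescence after 48 h drug exposure (37 °C, 5% CO2) of 500 myeloma cells per well. DMSO-only wells set 100% viability, media-only wells 0%; MIPE 4.0 library added by pin tool.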

Assay [2] in a line: Quantitative High-Throughput drug screen in 47 multiple myeloma cell lines against the NCATS MIPE library collection: OCIMY5_PLB cell viability assay (AID 1918988). Also: nearly all actives have a fitted effect of over 65% in size. In a few lines:
as §1

Assay [3] can be described thus: Quantitative High-Throughput drug screen in 47 multiple myeloma cell lines against the NCATS MIPE library collection: U266_ATCC cell viability assay (AID 1919864). Also: nearly all actives have a fitted effect of over 35% in size. In a few lines: as §1
Assay [4] can be described thus: Quantitative High-Throughput drug screen in 47 multiple myeloma cell lines against the NCATS MIPE library collection: PCM6_Riken cell viability assay (AID 1919870). Also: nearly all actives have a fitted effect of over 30% in size. In a few lines:
as §1

Assay [5] can be described thus: Quantitative High-Throughput drug screen in 47 multiple myeloma cell lines against the NCATS MIPE library collection: OPM2_DSMZ cell viability assay (AID 1919872). Also: nearly all actives have a fitted effect of over 30% in size. In a few lines: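 Relative luminescence from CellTiter-Glo served as the viability signal, referenced to DMSO-treated (100%) and cell-free medium (0%) controls. Treatment lasted 48 hours at 37C with 500 cells per well.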

Assay [6] is described as follows: Quantitative High-Throughput drug screen in 47 multiple myeloma cell lines against the NCATS MIPE library collection: KMS11_JCRBsus cell viability assay (AID 1919873). Also: nearly all actives have a fitted effect of over 50% in size. In a few lines:
as §1

A short description of assay [7]: Quantitative High-Throughput drug screen in 47 multiple myeloma cell lines against the NCATS MIPE library collection: L363_DSMZ cell viability assay (AID 1918984). Also: nearly all actives have a fitted effect of over 40% in size. Particulars: L363 myeloma viability, CellTiter-Glo ATP luminescence, 48 h; viability (% of control): at 45.8 µM (top of the series). In short, it runs like this:
as §1
Background: ATP-based viability assays read luminescence as a measure of living cells.

A short description of assay [8]: Quantitative High-Throughput drug screen in 47 multiple myeloma cell lines against the NCATS MIPE library collection: SKMM1_PLB cell viability assay (AID 1919863). Also: nearly all actives have a fitted effect of over 35% in size. Particulars: SKMM1 myeloma viability, CellTiter-Glo ATP, 48 h; viability: stronger effect = lower value. In a few lines: as §1
Assay [9] is described as follows: Quantitative High-Throughput drug screen in 47 multiple myeloma cell lines against the NCATS MIPE library collection: XG6_PLB cell viability assay (AID 1919865). Also: nearly all actives have a fitted effect of over 40% in size. In short, it runs like this: as §1
Assay [10] can be described thus: Quantitative High-Throughput drug screen in 47 multiple myeloma cell lines against the NCATS MIPE library collection: VP6_DJ cell viability assay (AID 1919867). Also: nearly all actives have a fitted effect of over 40% in size. In short, it runs like this:
as §1

Assay [11] can be described thus: Quantitative High-Throughput drug screen in 47 multiple myeloma cell lines against the NCATS MIPE library collection: RPMI8226_ATCC cell viability assay (AID 1919871). Also: nearly all actives have a fitted effect of over 30% in size. In a few lines: as §1
Assay [12] can be described thus: Quantitative High-Throughput drug screen in 47 multiple myeloma cell lines against the NCATS MIPE library collection: OCIMY7_PLB cell viability assay (AID 1918987). Also: nearly all actives have a fitted effect of over 65% in size. The conditions noted are these: OCI-MY7 myeloma viability, CellTiter-Glo ATP, 48 h; viability (% of DMSO): at 45.8 µM (top of the series). In a few lines:
as §1

Assay [13] is described as follows: Quantitative High-Throughput drug screen in 47 multiple myeloma cell lines against the NCATS MIPE library collection: OPM1_PLB cell viability assay (AID 1918989). Also: nearly all actives have a fitted effect of over 40% in size. In a few lines: as §1
The nature of assay [14]: Quantitative High-Throughput drug screen in 47 multiple myeloma cell lines against the NCATS MIPE library collection: PE2_PLB cell viability assay (AID 1919869). Also: nearly all actives have a fitted effect of over 35% in size. In short, it runs like this:
as §1

Assay [15] is described as follows: Quantitative High-Throughput drug screen in 47 multiple myeloma cell lines against the NCATS MIPE library collection: XG1_PLB cell viability assay (AID 1919866). Also: nearly all actives have a fitted effect of over 35% in size. In short, it runs like this:
as §1

The nature of assay [16]: Quantitative High-Throughput drug screen in 47 multiple myeloma cell lines against the NCATS MIPE library collection: KMS28BM_JCRB cell viability assay (AID 1919874). Also: nearly all actives have a fitted effect of over 35% in size. In short, it runs like this:
as §1

Assay [17] in a line: Quantitative High-Throughput drug screen in 47 multiple myeloma cell lines against the NCATS MIPE library collection: UTMC2_PLB cell viability assay (AID 1919868). Also: nearly all actives have a fitted effect of over 55% in size. Particulars: CellTiter-Glo ATP luminescence, 48 h; viability (% of DMSO control): at 45.8 µM (top of the series). In a few lines: as §1
Potency is read from the fitted curve at half-maximal effect.

`Cc1ccc(C(=O)N(CCCN)[C@@H](c2oc3cc(Cl)ccc3c(=O)c2Cc2ccccc2)C(C)C)cc1`: the Potency result in [1], in assay [2], in assay [5] and in assay [6] was “inactive” in each case. Moreover, the Potency in [3] is 20.9 µM (active); in assay [4], 9.35 µM (active).

On to `CCC(=O)OCC(=O)[C@@]1(OC(=O)CC)[C@@H](C)C[C@@H]2[C@H]3CCC4=CC(=O)C=C[C@]4(C)[C@@]3(F)[C@@H](O)C[C@@]21C`, for which the Potency in assay [7] is 1.05 µM (active); in [9], 11.8 µM (active); in [10], 11.8 µM (active); in [4] it was 7.43 µM (active); in [11] it was 0.418 µM (active); in assay [6], 0.0526 µM (active). Besides, the viability in assay [8] was 97.1%. The Potency entry in assay [3] is “inactive”.

For `COc1ccc(-c2oc3c(CC=C(C)C)c(O)cc(O)c3c(=O)c2O)cc1`, the Potency in [12] is 5.9 µM (active); in assay [2], 14.8 µM (active); in assay [8], 20.9 µM (active); in [3], 16.6 µM (active); in assay [9] it was 6.62 µM (active); in [10], 5.26 µM (active). The Potency in [4] was 7.43 µM (active); in assay [11] it was 20.9 µM (active). The Potency result in assay [13], in assay [14], in assay [5] and in assay [6] was “inactive” each time.

`CCC(c1ccc(O)cc1)C(CC)c1ccc(O)cc1` (configuration not stated): the Potency result in assay [7], in [10], in assay [14], in [11] and in assay [5] was “inactive” throughout. The Potency in assay [2] was 3.32 µM (active); in [3], 3.32 µM (active); in [9], 0.833 µM (active).

On to `CC(C)c1onc(-c2c(Cl)cccc2Cl)c1COc1ccc(C=Cc2cccc(C(=O)O)c2)c(Cl)c1`, for which the Potency entry in [1], in assay [13], in assay [15], in assay [14], in assay [11] and in [5] was “inactive” throughout. Further, the Potency result in assay [6] and in [16] was “inactive” each time. In addition, the viability in [8] is 113%.

Consider `C[C@@H](N)c1ccc(C(=O)Nc2ccnc3[nH]ccc23)cc1`, for which the Potency in assay [7] is 20.9 µM (active); in [12], 14.8 µM (active); in [2] it was 23.5 µM (active); in [3], 16.6 µM (active); in assay [9] it was 20.9 µM (active); in [15], 20.9 µM (active). The Potency in assay [10] was 26.4 µM (active); in [17] it was 16.6 µM (active); in [14] it was 26.4 µM (active); in assay [4], 16.6 µM (active); in assay [16], 23.5 µM (active). Further, the Potency entry in assay [5] was “inactive”.

Take `CC(C)CN(C[C@H](O)[C@H](Cc1ccccc1)NC(=O)O[C@H]1CCOC1)S(=O)(=O)c1ccc(N)cc1`: the Potency entry in assay [1] and in [11] was “inactive” in each case. Further, the Potency in [2] was 2.96 µM (active); in [13], 26.4 µM (active); in assay [15], 20.9 µM (active); in [4], 13.2 µM (active); in [5], 18.7 µM (active). The viability in assay [8] was 121%.

Regarding `NS(=O)(=O)c1ccc(Nc2nc(OCC3CCCCC3)c3[nH]cnc3n2)cc1`, the Potency in assay [7] was 20.9 µM (active); in assay [12], 13.2 µM (active); in assay [2], 23.5 µM (active); in [3], 20.9 µM (active); in assay [9], 2.96 µM (active); in assay [15], 2.64 µM (active). The Potency is 16.6 µM (active) in assay [10], 11.8 µM (active) in assay [17], 16.6 µM (active) in assay [14] and 10.5 µM (active) in assay [4]. Also, the Potency result in assay [11] was “inactive”.

For the compound `Cc1ccc(S(=O)(=O)Nc2nc3ccccc3nc2Nc2ccc3nsnc3c2)cc1`, the Potency in [7] is 0.204 µM (active); in assay [12], 1.44 µM (active); in [13] it was 1.15 µM (active); in assay [8], 7.24 µM (active); in [9], 0.0724 µM (active); in assay [15], 0.575 µM (active). The Potency in assay [10] was 0.645 µM (active); in assay [17] it was 1.02 µM (active); in [6], 11.5 µM (active).

For `CC(C)[C@H](O)C(=O)N[C@@H](C)C(=O)N[C@@H]1C(=O)N(C)CCc2ccccc21`, the Potency result in assay [7], in [2], in assay [13], in assay [3], in assay [14] and in assay [11] was “inactive” each time. Also, in assay [5], the Potency entry is “inactive”. The results for the Potency in [9], in [4] and in assay [6] were 26.4 µM (active), 26.4 µM (active) and 0.332 µM (active), respectively.

As for `Oc1ccc(C=Cc2cc(O)cc(O)c2)cc1`, the Potency in assay [1] is 5.26 µM (active); in assay [2] it was 13.2 µM (active); in assay [11], 18.7 µM (active); in assay [6] it was 16.6 µM (active). Further, the Potency result in assay [13], in [4], in assay [5] and in assay [16] was “inactive” in each case.

Take `CO[C@@H]1C(N(C)C(=O)c2ccccc2)C[C@H]2O[C@]1(C)n1c3ccccc3c3c4c(c5c6ccccc6n2c5c31)C(=O)NC4=O` (some centres not stated): the Potency was 3.32 µM (active) in [1]; 0.935 µM (active) in assay [12]; 5.26 µM (active) in assay [2]; 4.18 µM (active) in assay [13]; 11.8 µM (active) in [8]; 13.2 µM (active) in [3]. Besides, the Potency in [17] was 2.64 µM (active); in [14], 3.72 µM (active); in [11] it was 5.26 µM (active); in assay [6] it was 2.35 µM (active).

In the case of `O=c1[nH]c(=O)n([C@H]2C[C@@H](O)[C@@H](CO)O2)cc1C(F)(F)F`, the Potency in assay [12] was 7.43 µM (active); in [2] it was 14.8 µM (active); in assay [8], 5.9 µM (active); in assay [9], 1.87 µM (active); in assay [14] it was 10.5 µM (active); in assay [11] it was 3.72 µM (active). For the same compound, the Potency is 6.62 µM (active) in [6] and 9.35 µM (active) in [16]. Moreover, the Potency result in assay [13], in assay [3] and in [5] was “inactive” each time.

For `CN1CCc2c(n(Cc3ccc(C(=O)NO)cc3)c3ccccc23)C1`, the Potency in [1] is 16.6 µM (active); in assay [12], 4.18 µM (active); in [2] it was 16.6 µM (active); in assay [13] it was 16.6 µM (active); in assay [8], 5.9 µM (active); in assay [3], 26.4 µM (active). Also, the Potency in [9] is 14.8 µM (active); in [10] it was 13.2 µM (active); in assay [14], 20.9 µM (active); in assay [4], 20.9 µM (active); in [6] it was 18.7 µM (active); in assay [16], 18.7 µM (active).

For the compound `Oc1cc(O)cc(C=Cc2ccc(O)c(O)c2)c1`, the Potency in [1] was 11.8 µM (active); in assay [12], 5.26 µM (active); in assay [2], 20.9 µM (active); in assay [13], 16.6 µM (active); in assay [8], 23.5 µM (active); in assay [9], 5.26 µM (active). Further, the Potency in [14] is 4.18 µM (active); in assay [4], 10.5 µM (active).
